MARV entry inh = qHTS for inhibitors of binding or entry into cells for Marburg Virus. Marburg virus pseudotyped entry inhibition, cell reporter. Potency, µM (series often up to 37.8 µM), for inactives: top-dose activity change, negative = inhibition, actives largely listed as inhibitors. AID 540276, 2011. 1.8% of 300,000 active; calls by dose curve; tested in HEK293 cells; note: potency is the fitted concentration of half-maximal effect; % is set by controls: 0 for no effect and ±100 for the full control effect
Shiga toxin inh = A qHTS for Small Molecule Inhibitors of Shiga Toxin; inhibition, % at 38.7 µM; 9.2% of 290,000 active; Vero cells, Shiga toxin protein synthesis inhibition reporter; AID 2315, 2010; in the data active = inhibition mostly above about 28%, no sharp cut-off; inactive = mostly below about 43%; note: 0% is about no effect
Lassa entry inh = qHTS for Inhibitors of binding or entry into cells for Lassa Virus; 1.2% of 300,000 active; Lassa virus pseudotype entry inhibition, cell reporter; AID 540256, 2011; Potency, µM (titrated, usually from 37.9 µM), for the others: top-dose activity change, negative = inhibition, usual class: inhibitors; calls by dose curve; tested in HEK293 cells; note: potency is the fitted concentration of half-maximal effect; % is set by controls: 0 for no effect and ±100 for the full control effect; nearly all actives have a fitted effect of over 50% in size
Cycloheximide cs = Cycloheximide Counterscreen for Small Molecule Inhibitors of Shiga Toxin | cell reporter, cycloheximide protein synthesis inhibition counterscreen | max response, % | 12% of 300,000 active; in the data active = max response mostly above about 13%, no sharp cut-off; inactive = mostly below about 14%; note: read at 38.3 µM for the half of the compounds with a filed dose; 0% is about no effect
HCV inh = qHTS Assay for Inhibitors of Hepatitis C Virus (HCV); Huh7.5.1 HCVcc-Cre infection, luciferase reporter, 44 h; Potency, µM (top dose mostly 41.8 µM), inactives show at the top dose activity change, negative = inhibition, hits mostly inhibitors; 3.4% of 340,000 active; active = well fitted inhibition curve with a large enough effect; inconclusive = small, poorly fitted or top-dose-only effect, or another doubt; inactive = no such curve, though single readings can be large or run the other way; note: potency is the fitted concentration of half-maximal effect; % is set by controls: 0 for no effect and ±100 for the full control effect
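Infectious HCV cell culture screen: compound-treated cells (1,000/well, pre-plated 4 h) are infected with HCVcc-Cre at roughly 0.5 moi and grown 44 h. Infection is quantified by luciferase signal after 15 min substrate incubation at room temperature.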
FMDV antiviral = High Throughput Screening for Foot and Mouth Disease Virus Antivirals; AID 1159524, 2015; 1.2% of 410,000 active; FMDV antiviral cell-based qHTS; Potency, µM (series often up to 57.9 µM), inactives show at the top dose activity change, negative = inhibition, usual class: inhibitors; calls by dose curve; tested in HEK293T cells; note: read-out not given here; potency is the fitted concentration of half-maximal effect; % is set by controls: 0 for no effect and ±100 for the full control effect; nearly all actives have a fitted effect of over 45% in size
An asterisk follows results filed as active; ? = inconclusive; / = not tested or not shown; + = active, no number; [ ] = remark or other dose. A selection: hits, their analogues and other compounds. The true share with any hit is near 13%.

SMILES | MARV entry inh | Shiga toxin inh | Lassa entry inh | Cycloheximide cs | HCV inh | FMDV antiviral
O=C(CNC(=S)NC(=O)c1ccc(F)cc1)c1ccccc1 | 26% | 10 | 9% | 6 | -7% | 29%
CN(C)C(=O)c1cc2cc([N+](=O)[O-])ccc2s1 | 29% | -7 | ? | -2 | ? | -6%
O=C(c1cc(=O)c2ccccc2o1)N1CCCc2ccccc21 | -15%[46.1 µM] | 7 | -1% | 15 | -13% | 5%
COc1ccc(/C=C2\CN(Cc3ccccc3)C/C(=C\c3ccc(OC)cc3)C2=O)cc1 | ? | -5 | 7.9µM* | -4 | 0% | ?
O=C(Nc1ccccc1N1CCOCC1)c1cccs1 | 1%[46.1 µM] | -3 | -8% | -2 | -17% | -19%
CN(C)CCNc1ncnc2c1sc1nc(N3CCCC3)c3c(c12)CC(C)(C)OC3 | 7.9µM* | -10 | ? | 0 | 13µM* | ?
COc1ccc(CCN2CCCC(CN(C)Cc3cc(OC)ccc3OC)C2)cc1 (centres undefined) | / | 19 | / | -2 | 10µM* | -8%
Cc1cc(C)c(OCC(=O)OC(C)C(=O)NC2CC2)c(C)c1 (centres undefined) | / | -3 | / | 1 | 9% | -20%
CCOc1ccc(CCNC(=O)c2cccc(Nc3nc4ccccc4nc3-n3nc(C)cc3C)c2)cc1OCC | 4%[46.1 µM] | / | -1%[46.1 µM] | / | / | -13%
O=C(Cn1cc2c(n1)CCCC2)NCc1ccccn1 | / | 2 | / | -1 | 24% | 0%
Cc1ccsc1C1Nc2ccccc2-c2nc3ccccc3n21 (centres undefined) | ? | 132* | -9% | 76* | ? | 15%
COc1cc(CNc2ccc(N3CCN(C(C)=O)CC3)cc2)ccc1OCc1ccc(F)cc1 | ? | 75* | -7% | 25* | 1% | -16%
Cc1cc(C)c(OCCCNCc2ccccc2)c(Br)c1 | / | / | / | -5 | ? | -26%
CC1CC(=O)N(c2ccc(NCCc3ccccc3)c([N+](=O)[O-])c2)C1=O (centres undefined) | 15%[46.1 µM] | 68* | 0% | 31* | -21% | 8%
CS(=O)(=O)C1=NSC2=NC(=O)/C(=C\c3cccn3-c3ccc(Cl)cc3)C(=N)N21 | 12% | 11 | 8% | -6 | 12% | -24%
O=C(OCCOc1cccc(Cl)c1)c1cc(S(=O)(=O)N2CCOCC2)ccc1F | 8% | / | 20% | / | 25µM* | -21%
COc1ccc(C)cc1S(=O)(=O)N1CC(C)OC(C)C1 (centres undefined) | 15%[46.1 µM] | 63 | 9% | 38* | 14% | 5%
COc1ccc(C(=O)NNC2CC(=O)N(Cc3ccccc3)C2=O)cc1OC (centres undefined) | 1% | -9 | 7% | -2 | 14% | -20%
COc1ccc(CCN(Cc2cccs2)S(=O)(=O)c2ccc(-n3cnnn3)cc2)cc1OC | ? | -9 | ? | 2 | 11µM* | ?
O=C(COC(=O)COc1ccccc1)NCc1ccco1 | ? | / | 1% | / | 6% | -13%
COc1ccc(NC(=O)CN(C)C(=O)CSCc2c(C)noc2C)cc1 | ? | / | 7% | / | 7% | -6%
Cc1ccc(C)c(N2CCN(C(=O)c3ccc(Cn4c(=S)[nH]c5ccc(N6CCOCC6)cc5c4=O)cc3)CC2)c1 | -11%[46.1 µM] | 34 | 10% | 24 | ? | 45%
Nc1c(C(=O)Nc2ccc(C(=O)O)cc2)sc2nc3c(cc12)CCCC3 | 25%[46.1 µM] | / | ? | / | / | 16µM*
CN(C)c1nc2ccccc2n(C)c1=O | 21%[46.1 µM] | -4 | 10%[46.1 µM] | 4 | -5% | -1%
CCS(=O)(=O)c1nc(S(=O)(=O)c2ccc(C)cc2)c(NCCN2CCOCC2)s1 | / | 2 | / | -2 | -5% | 11%
SMILES | MARV entry inh | Shiga toxin inh | Lassa entry inh | Cycloheximide cs | HCV inh | FMDV antiviral
N#Cc1ccc(-c2ccccc2)nc1Sc1ccc(F)cc1 | 6% | -8 | -20% | 2 | 11% | -10%
CCOC(=O)C1CCN(C(=O)c2ccc(OC3CCN(C(=O)CCOC)CC3)cc2)CC1 | 12% | 2 | 0% | 7 | 9% | 30%
Cc1ccccc1-c1nc(-c2ccc(Br)o2)no1 | ? | 97* | 2%[46.1 µM] | 44* | -5% | 4%
Cc1cc2nc(-c3ccc(NC(=O)C(C)C)cc3)oc2cc1C | ? | 80* | -26% | 54* | ? | 31%
Cc1ccc(C)c(NC(=O)CCN2CC(C)CC(C)C2)c1 (centres undefined) | / | / | / | -2 | 2% | -2%
CC(C)Cc1nn2c(=O)cc(COC(=O)CNC(=O)c3ccc(C(C)(C)C)cc3)nc2s1 | / | / | 19%[46.1 µM] | / | / | -22%
Cc1cc(NC(=O)c2ccc(F)cc2)n(-c2ccccn2)n1 | -16%[46.1 µM] | -6 | ? | 8 | 8.9µM* | -19%
Nc1nc(NCCCN2CCOCC2)nc(Nc2cccc(Cl)c2)c1[N+](=O)[O-] | ? | 21 | ? | -3 | ? | ?
O=C(NC(=S)Nc1ccc(CN2CCOCC2)cc1)c1cccc([N+](=O)[O-])c1 | -9% | 7 | 13% | 5 | 15% | 9%
CCC(=O)Nc1cc(C(=O)OCC(=O)c2ccccc2)ccc1C | -15% | + | 10% | 53* | 20% | -6%
COc1ccc(C(=O)Nc2ccc3ccccc3c2)cc1 | / | -24 | / | 7 | -11% | -50%
Cc1ccnc(NC(=O)c2cccc(OC(F)F)c2)n1 | ? | 69* | 5%[46.1 µM] | 20 | 17% | 35%
COC(=O)CSc1nc(C)cc(C)c1C#N | -20%[46.1 µM] | -19 | 26%[46.1 µM] | 11 | -7% | 8%
CC(=O)C(=Cc1cccc(C#N)c1)C(=O)c1ccccc1 | / | / | / | / | / | 13µM*
COc1ccc(-c2cc(C(=O)Nc3ccccc3SC)no2)cc1 | ? | 33 | 1% | 6 | -12% | 26%
CC(=O)c1ccc(NC(=O)COc2ccccc2C(=O)Nc2ccccc2)cc1 | ? | 49* | -19% | 13* | ? | -18%
Cc1csc(NC(=O)c2ccc(S(=O)(=O)N3CCCC3)cc2)n1 | / | 39 | / | 17* | -1% | 16%
CC(C)(C)c1ccc(OC(=O)c2ccccc2)cc1 | 4%[46.1 µM] | 18 | 11%[46.1 µM] | -2 | 8% | 14%
O=C(Nc1ccc(CN2CCOCC2)cc1)c1ccc(-c2cccc(Cl)c2)o1 | ? | 30 | -26% | 18 | ? | 35µM*
O=[N+]([O-])c1cc(Cl)cc(C2=NCCN2)c1 | ? | -12 | ? | 1 | 8.9µM* | 4%
Cn1ccsc1=NC(=O)c1ccc(S(=O)(=O)C(F)F)cc1 | 5%[46.1 µM] | 69* | 10%[46.1 µM] | 26* | 12% | 23%
CCCCn1c(SCC(=O)c2ccc3c(c2)OCCO3)nnc1-c1ccoc1C | 11µM* | -14 | -29% | -2 | 3% | -18%

Screens deposited in PubChem by National Center for Advancing Translational Sciences (NCATS).
